# PubChem BioAssay
# Where “and” joins values, the source holds several entries; their conditions need not be identical. Equal entries are not always repeated. Calls of active or inactive are those of the source. Cut-off read from the data, not from the text of the source, unless noted: active = inhibition above about 80%; inactive = the rest.
# Legend:
# [1] = LFS_MB_P medulloblastoma growth inhibition, cell-based, chromothripsis tumors, cisplatin or BGB combos (AID 1671449); details: LFS_MB_P medulloblastoma cells;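 note: cells exposed for 96 hours; 0% = vehicle DMSO and 100% = killing by high DMSO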
# [2] = HDN33 neuroblastoma growth inhibition, cell-based, chromothripsis tumors, cisplatin or BGB combos (AID 1671450); details: HDN33 neuroblastoma cells, stronger effect = higher value;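 note: cells exposed to compound for four days; 0% = vehicle DMSO and 100% = cell killing by high DMSO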
# [3] = ICB984 medulloblastoma cell growth inhibition, synergistic combos for chromothripsis tumors, cisplatin or BGB combos (AID 1671451; call rule not given here;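 note: cells exposed for 96 hours before readout; 0% = vehicle DMSO and 100% = killing by high DMSO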); details: ICB984 medulloblastoma cells, drug combinations, stronger effect = higher value
# [4] = LFS_MB_1R medulloblastoma cell growth inhibition, synergistic combos for chromothripsis tumors, cisplatin or BGB combos (AID 1671452); details: LFS_MB_1R medulloblastoma cells, stronger effect = higher value;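 note: cells exposed for 96 hours before readout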
# [5] = HTB85 osteosarcoma cell growth inhibition, synergistic combos for chromothripsis tumors, BGB or cisplatin IC20 combos (AID 1671453); details: HTB85 osteosarcoma cells, drug combinations, stronger effect = higher value;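 note: cells exposed for 96 hours before readout; 0% = vehicle DMSO and 100% = high DMSO killing control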
# [6] = CRL2098 osteosarcoma cell growth inhibition, synergistic combos for chromothripsis tumors, BGB or cisplatin IC20 combos (AID 1671454); details: CRL2098 osteosarcoma cells, drug combinations, stronger effect = higher value;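 note: cells exposed for 96 h before readout; 0% = vehicle DMSO and 100% = killing by high DMSO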
# [7] = HD-MB03 medulloblastoma cell growth inhibition, synergistic combos for chromothripsis tumors, BGB or cisplatin IC20 combos (AID 1671455; in the data active = inhibition above about 83%;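 note: 0% = vehicle DMSO and 100% = high DMSO as cytotoxic control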); details: HD-MB03 medulloblastoma cells, stronger effect = higher value
# [8] = UWB1.289 ovarian carcinoma cell growth inhibition, synergistic combos for chromothripsis tumors, BGB or cisplatin combos (AID 1671456); details: UWB1.289 ovarian carcinoma cells, stronger effect = higher value;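 note: cells exposed to compound for four days; 0% = vehicle DMSO and 100% = killing by high DMSO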
# [9] = LFS_MB_2R medulloblastoma cell growth inhibition, synergistic combos for chromothripsis tumors, cisplatin combos (AID 1671457); details: LFS_MB_2R medulloblastoma cells, stronger effect = higher value;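 note: cells exposed to compound for four days before readout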
# [10] = MDA-MB-436 breast carcinoma cell growth inhibition, synergistic combos for chromothripsis tumors, BGB or cisplatin combos (AID 1671458; call rule not given here;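 note: cells exposed for 96 hours; 0% = vehicle DMSO and 100% = killing by high DMSO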); details: MDA-MB-436 breast carcinoma growth inhibition, drug combinations, stronger effect = higher value
# [11] = UWB1.289_BRCA1 ovarian cancer growth, cell-based, BGB or cisplatin combinations (AID 1671459); details: UWB1.289 BRCA1 ovarian carcinoma, drug combinations, stronger effect = higher value
# [12] = human astrocyte viability loss, single and combined drugs, cytotoxicity control for chromothriptic childhood tumor combination screen, cell-based, BGB or cisplatin IC20 combos (AID 1671460); details: Human astrocytes, drug combinations, stronger effect = higher value;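 note: cells exposed to compounds for 96 hours before viability readout; 0% = vehicle and 100% = killing control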
# [13] = growth inhibition of BT084 medulloblastoma cells, cell-based, ICGC_MB145, cisplatin and BGB IC40 combos (AID 1671461); details: drug combinations, stronger effect = higher value;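 note: cells exposed to drugs for 96 hours; 0% = vehicle DMSO and 100% = high DMSO full killing control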
# [14] = growth inhibition of RCMB18 medulloblastoma cells, cell-based, cisplatin and BGB IC40 combos (AID 1671462); details: stronger effect = higher value;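 note: cells exposed to compound for four days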
# [15] = growth inhibition of CRL1545 osteosarcoma cells, cell-based, cisplatin and BGB IC20 combos (AID 1671464); details: stronger effect = higher value;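 note: cells exposed to compound for 96 hours before readout; 0% = vehicle DMSO and 100% = high DMSO killing control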
# [16] = measured here: combination with BGB IC40, at 0.05 µM
# [17] = measured here: with BGB IC20 combination, at 0.5 µM
# [18] = measured here: with cisplatin IC20 combination, at 0.5 µM
# [19] = measured here: combination with cisplatin, at 0.5 µM
# [20] = measured here: combination with cisplatin, at 5 µM
smiles,measurement,setting,value
Nc1cc(F)ccc1NC(=O)/C=C/c1cnn(C/C=C/c2ccccc2)c1,inhibition,"[1]; at 0.5 µM, stronger effect = higher value",19.7% (inactive) and -29.8% (inactive)
same,inhibition,"[1]; measured here: combination with BGB IC20, at 0.005 µM",-27.4% and -4.91%
same,inhibition,"[1]; measured here: combination with BGB IC40, at 0.005 µM",89.6% and -23%
same,inhibition,[1]; [16],10.4% and 0.325%
same,inhibition,"[1]; measured here: combination with cisplatin, at 0.5 µM, stronger effect = higher value",-17.2% and -44.8%
same,inhibition,"[1]; measured here: combination with cisplatin, at 5 µM, stronger effect = higher value",-14.4% and -23.8%
same,inhibition,"[2]; BGB combo, at 5 µM",-55.4% and -3.94%
same,inhibition,[2]; at 0.5 µM,-46.1% (inactive) and -1.14% (inactive)
same,inhibition,"[2]; cisplatin combo, at 5 µM",-62.1% and 12.2%
same,inhibition,[2]; [17],-50.1% and 0.078%
same,inhibition,[2]; [18],-34.6% and -2.05%
same,inhibition,"[2]; single agent, at 5 µM",-50.8% and -2.21%
same,inhibition,"[3]; BGB IC20 combo, at 0.005 µM",-16.5% and -7.2%
same,inhibition,"[3]; BGB IC40 combo, at 0.005 µM",-16% and 5.39%
same,inhibition,"[3]; BGB IC40 combo, at 0.05 µM",-9.88% and 2.13%
same,inhibition,[3]; at 0.5 µM,-33.8% (inactive) and -9.71% (inactive)
same,inhibition,"[3]; cisplatin combo, at 0.05 µM",-15.5% and -1.74%
same,inhibition,"[3]; cisplatin combo, at 0.5 µM",-45.9% and -17.3%
same,inhibition,"[3]; cisplatin combo, at 5 µM",-20.4% and -41.2%
same,inhibition,"[3]; measured here: 5 uM single agent, at 5 µM",-25.9% and -12.4%
same,inhibition,[4]; at 0.5 µM,-30.2% (inactive) and -13.5% (inactive)
same,inhibition,[4]; [16],-20% and -25.7%
same,inhibition,[4]; [19],-51.6% and -12%
same,inhibition,[4]; [20],-19.1% and 0.402%
same,inhibition,[5]; at 0.5 µM,-30% (inactive) and 0.99% (inactive)
same,inhibition,"[5]; measured here: with BGB IC20, at 0.5 µM",-21.5% and 1.42%
same,inhibition,"[5]; measured here: with BGB IC20, at 5 µM",-17.1% and -19.7%
same,inhibition,"[5]; measured here: with cisplatin IC20, at 0.5 µM",-35.4% and -2.87%
same,inhibition,"[5]; measured here: with cisplatin IC20, at 5 µM",19.9% and 1.46%
same,inhibition,"[5]; single agent, at 5 µM",-33.7% and -0.677%
same,inhibition,[6]; at 0.5 µM,-90.2% (inactive) and -24% (inactive)
same,inhibition,"[6]; measured here: combination with BGB at IC20, at 0.5 µM",-110% and -20.4%
same,inhibition,"[6]; measured here: combination with cisplatin at IC20, at 0.5 µM",-83.6% and -21.7%
same,inhibition,[7]; at 0.5 µM,-17.4% (inactive) and -5.34% (inactive)
same,inhibition,"[7]; measured here: combo with BGB at IC20, at 0.5 µM",-11.2% and -7.19%
same,inhibition,"[7]; measured here: combo with cisplatin at IC20, at 0.5 µM",-20.1% and 0.566%
same,inhibition,[8]; at 0.5 µM,-10.9% (inactive) and -4.29% (inactive)
same,inhibition,"[8]; measured here: inhibition with BGB combination, at 0.05 µM",-7.43% and -5.9%
same,inhibition,"[8]; measured here: inhibition with cisplatin combination, at 0.05 µM",-31.6% and -3.68%
same,inhibition,[9]; at 0.5 µM,-20.7% (inactive) and -11.8% (inactive)
same,inhibition,[9]; [19],-25.8% and -7.04%
same,inhibition,[9]; [20],-6.14% and -2.99%
same,inhibition,[10]; at 0.5 µM,-30.9% (inactive) and -9.97% (inactive)
same,inhibition,"[10]; measured here: BGB combination, at 0.5 µM",-13.1%
same,inhibition,"[10]; measured here: BGB combination, at 5 µM",-3.22% and -1.12%
same,inhibition,"[10]; measured here: cisplatin combination, at 0.5 µM",-59.9% and -6.82%
same,inhibition,"[10]; measured here: cisplatin combination, at 5 µM",8% and 15.6%
same,inhibition,"[11]; BGB combination, concentration series, at 5 µM",-29.7% and 12%
same,inhibition,[11]; at 0.5 µM,-22.5% (inactive) and -3.56% (inactive)
same,inhibition,"[11]; cisplatin combination, concentration series, at 5 µM",-4.42% and 12.4%
same,inhibition,[12]; at 0.5 µM,2.29% (inactive) and 8.32% (inactive)
same,inhibition,"[12]; measured here: combo with BGB IC20, at 0.5 µM",16.9% and 12.5%
same,inhibition,"[12]; measured here: combo with cisplatin IC20, at 0.5 µM",-7.65% and 10.5%
same,inhibition,[13]; at 0.5 µM,-9.17% (inactive) and 0.933% (inactive)
same,inhibition,"[13]; cisplatin combination, at 0.5 µM",-6.82% and -1.46%
same,inhibition,"[13]; cisplatin combination, at 5 µM",-105% and 25.2%
same,inhibition,"[13]; measured here: BGB IC40 combination 0.05 uM, at 0.05 µM",-19.8% and -24.1%
same,inhibition,"[13]; single agent, at 5 µM",-7.33% and 11.8%
same,inhibition,[14]; at 0.5 µM,2.62% (inactive) and -10.6% (inactive)
same,inhibition,"[14]; cisplatin combo, at 5 µM",-19.2% and 26.8%
same,inhibition,"[14]; measured here: BGB IC40 combination, at 0.05 µM",-14.2% and 7.18%
same,inhibition,[14]; [19],9.23% and 6.5%
same,inhibition,"[14]; single agent, at 5 µM",5.68% and -6.78%
same,inhibition,[15]; at 0.5 µM,-28.2% (inactive) and -6.93% (inactive)
same,inhibition,[15]; [17],-50.8% and -4.55%
same,inhibition,[15]; [18],-18.7% and -8.13%
same,inhibition,"[15]; single agent, at 0.05 µM",-48.6% and -13.2%
same,inhibition,"[15]; single agent, at 5 µM",23.9% and 22.7%
